# Compounds with a hit are over-represented: about 11% of the library has one in this group of screens.
# ALDH1A1 inh = inhibitors of human aldehyde dehydrogenase 1A1; P00352; Purified ALDH1A1, NADH fluorescence, propionaldehyde substrate; Potency, µM (top dose mostly 75.3 µM), for inactives: top-dose activity, negative = inhibition, hits mostly inhibitors; hit rate 7.3% among 220,000;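 also: potency is read from the fitted curve at half-maximal effect; plate controls were no enzyme wells and a reference inhibitor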
# Target sequence (P00352 whole entry, looked up): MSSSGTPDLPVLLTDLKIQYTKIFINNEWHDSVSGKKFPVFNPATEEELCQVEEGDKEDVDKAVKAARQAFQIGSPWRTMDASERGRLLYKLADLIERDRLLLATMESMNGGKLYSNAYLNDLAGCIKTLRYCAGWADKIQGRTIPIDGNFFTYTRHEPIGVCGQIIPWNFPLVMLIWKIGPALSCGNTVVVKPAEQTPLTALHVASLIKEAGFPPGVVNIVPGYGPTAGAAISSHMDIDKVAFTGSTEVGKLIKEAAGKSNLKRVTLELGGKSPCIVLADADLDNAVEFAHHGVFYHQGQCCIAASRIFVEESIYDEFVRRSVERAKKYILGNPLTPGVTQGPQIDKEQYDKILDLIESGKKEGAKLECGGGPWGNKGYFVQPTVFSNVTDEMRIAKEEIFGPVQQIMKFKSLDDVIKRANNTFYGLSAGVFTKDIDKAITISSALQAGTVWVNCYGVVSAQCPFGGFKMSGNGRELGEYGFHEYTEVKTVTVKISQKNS
# RGS12 GoLoco inh = inhibitors of human Gai1-RGS12 GoLoco interaction (red fluorophore); Potency, µM (doses to about 61.6 µM), for inactives: top-dose activity, negative = inhibition, actives largely listed as inhibitors; P63096; hit rate 0.44% among 230,000; AID 880; Gai1:RGS12 GoLoco peptide FP, rhodamine, 10 min; active = well fitted inhibition curve with a large enough effect, not every such curve was filed as active; inactive = no such curve, though single readings can be large or run the other way; also: potency is read from the fitted curve at half-maximal effect; % is scaled to controls: 0 for no effect and ±100 for the full control effect; nearly all actives have a fitted effect of over 30% in size
# HTT cytoprotect = Huntington cell model cytoprotection by ATP luminescence | PC12 HTT-Q103 induced, cytoprotection, ATP luminescence, 40 h | Potency, µM (titrated, usually from 56.4 µM), inactives show cytoprotection (ATP increase), most hits filed as activators | hit rate 0.14% among 230,000 | AID 1471; active = well fitted curve in the direction sought with a large enough effect; inconclusive = small, poorly fitted or top-dose-only effect, or another doubt; inactive = no such curve, though single readings can be large; an effect the other way counts as inactive or inconclusive; also: potency is read from the fitted curve at half-maximal effect; % of control where 0% means no effect; nearly all actives have a fitted effect of over 45% in size
#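 Quantitative HTS on tebufenozide-induced (100 nM) PC12 cells expressing HTTQ103 exon 1–GFP; compounds tested as a concentration series; survival measured via cellular ATP.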
# HPGD block = inhibitors of human 15-hydroxyprostaglandin dehydrogenase (HPGD). P15428. purified HPGD, NADH fluorescence kinetic, PGE2 substrate. Potency, µM, for inactives: top-dose activity change, negative = inhibition, most hits filed as inhibitors. hit rate 4.3% among 150,000. AID 894; also: potency is read from the fitted curve at half-maximal effect; % is scaled to controls: 0 for no effect and ±100 for the full control effect
# Target sequence (P15428 whole entry, looked up): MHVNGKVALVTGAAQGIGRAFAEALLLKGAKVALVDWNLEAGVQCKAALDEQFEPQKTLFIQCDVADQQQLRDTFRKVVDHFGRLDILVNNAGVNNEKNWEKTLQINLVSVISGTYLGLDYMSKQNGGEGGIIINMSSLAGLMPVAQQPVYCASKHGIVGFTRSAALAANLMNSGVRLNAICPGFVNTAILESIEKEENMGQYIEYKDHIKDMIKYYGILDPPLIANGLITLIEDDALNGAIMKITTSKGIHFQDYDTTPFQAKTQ
#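 20 nM HPGD preincubated 15 min at room temperature with compound in 50 mM Tris-HCl pH 8, 0.01% Tween 20. Started with 1 mM NAD+ and 30 uM prostaglandin E2; NADH fluorescence (360/450 nm) read 5 times over 30-s intervals, last minus first.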
# PNC inhibitor = inhibitors of perinucleolar compartment assembly | hit rate 3.1% among 140,000 | PC3M PTB-GFP, PNC prevalence imaging, 16 h; hits give low values | activity change (PNC), negative = inhibition, % at 10 µM;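 active = readout at or below -70, meaning at least 70% loss of cells showing the perinucleolar compartment, a nuclear body marking cancer cells; inconclusive = readout between -30 and a set limit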;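 also: plate controls were DMSO wells for no effect and camptothecin positive control wells for full effect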
#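 Compounds are pinned in duplicate onto adhered PC3M cells stably expressing GFP-tagged PTB and incubated 16 h at 37 C. Cells are then fixed, nuclei stained with Hoechst, and PNC-positive cells counted.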
# HTT aggregate = reduces HttQ103-GFP aggregates in PC12 cells; PC12 HttQ103-GFP aggregates, Acumen cytometry, 40 h; Potency, µM (titrated, usually from 46.1 µM), inactives show top-dose activity change, negative = inhibition, actives largely listed as inhibitors; hit rate 1.1% among 220,000; active = well fitted curve in the direction sought with a large enough effect; inconclusive = small, poorly fitted or top-dose-only effect, or another doubt; inactive = no such curve, though single readings can be large; an effect the other way counts as inactive or inconclusive; also: potency is read from the fitted curve at half-maximal effect; % is scaled to controls: 0 for no effect and ±100 for the full control effect; nearly all actives have a fitted effect of over 60% in size
#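 Aggregate formation scored by laser-scanning cytometer (488 excitation, 500–530 emission) in lysed PC12 cells expressing Q103-GFP after 100 nM tebufenozide induction; library tested in dose series, with ATPLite reagent added in the multiplex.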
# Active calls of the source: *; ? = inconclusive; nt = no result given; ! = not confirmed by another sample; [ ] = another dose, or the depositor's remark. Unless noted, calls follow the shape of the dose curve; as a rule, active = well fitted inhibition curve with a large enough effect (not every such curve was filed as active); inconclusive = small, poorly fitted or top-dose-only effect, or another doubt; inactive = no such curve, though single readings can be large or run the other way.
SMILES,ALDH1A1 inh,RGS12 GoLoco inh,HTT cytoprotect,HPGD block,PNC inhibitor,HTT aggregate
COc1cc(/C=C\C(=O)Nc2cc(=O)n(C)c(=O)n2C)cc(OC)c1OC,?,6%,6%,nt,nt,3%
CC(C)(C)NC[C@@H](O)c1ccc(O)c(CO)n1,5%[13.5 µM],5%[14.2 µM],31%,-3%,nt,6%
O=C(Cn1cnc2c(oc3ccccc32)c1=O)N1CCCc2ccccc21,20µM*,10%,-24%[0.074 µM],-7%,?,20%
CCOc1ccccc1-n1nnnc1SCC(=O)NC(=O)Nc1ccc2c(c1)OCCO2,13µM*,2%,5%,-15%,5,27%
CCC(=O)NC(c1ccc(C)cc1)c1cc([N+](=O)[O-])c2cccnc2c1O (stereo not given),-2%,-15%,-50%[10 µM],-5%,?,7.9µM*
CC(=O)C[C@H](O)[C@@H](NC(=O)OC(C)(C)C)C(C)C,-5%[13.5 µM],nt,-20%[10 µM],nt,nt,nt
CC(C)Cc1nc2oc3c(Cl)ncnc3c2c2c1CCCC2,nt,8%,-13%[10 µM],nt,nt,25%[9.22 µM]
CCCCCCCCOC(=O)CCc1c(C)[nH]c(=S)[nH]c1=O,2µM*,4%,-19%,-9%,20,0%
Cc1cc(C)n(CC(O)COc2c(C)cccc2C)n1 (stereo not given),8%,95%,nt,nt,nt,nt
N[C@H](C(=O)N[C@@H]1C(=O)N2C(C(=O)O)=C(Cl)CS[C@@H]12)c1ccccc1,11µM*!,2%[21.6 µM],?,-11%,nt,nt
CCCN(CCC)S(=O)(=O)c1ccc(C(=O)NCc2n[nH]c(=S)n2-c2ccc(Cl)c(Cl)c2)cc1,-10%,6%,28%[10 µM],nt,nt,?
CCSC1=C(C#N)C(c2ccccc2OC)CC(=O)N1 (stereo not given),?,-8%,-18%[10 µM],-8%,-19,-1%
Cn1cc(/C=N/Nc2ccccc2)c2ccccc21,8.9µM*,5%,-47%,nt,nt,-1%
Cc1cc(C2=NNC(=NC3CC3)SC2)c(C)n1Cc1ccco1,20µM*,20%,-11%[10 µM],-22%,-27,?
O=C(c1ccccc1)c1nnc(-c2ccncc2)o1,5%,3%,10%[10 µM],-17%,4,8%
CC1CC(C)(C)NC(=S)N1CCC(=O)N1CCc2ccccc2C1 (stereo not given),?,-30%,-40%,nt,nt,18%
COCCNC(=S)NN(c1ccccc1)c1ccccc1,32µM*,9%,-27%,nt,nt,12%
COc1ccc(/C(N)=N/O)c(OC)c1,8%,10%,16%,nt,nt,7%
Cc1nn(-c2ccccc2)c(Cl)c1C(=O)NCC(C)C,11%,-10%,-21%,10µM*,-20,-15%
Cc1cnc(C(=O)OCC(=O)c2csc(N3CCCCC3)n2)cn1,18µM*,30%,-3%,?,-2,31%
CC(C)C(c1nnnn1Cc1ccc(F)cc1)N1CCN(c2ccc(O)cc2)CC1 (stereo not given),4µM*,-17%,9%[10 µM],nt,nt,6%[9.22 µM]
COc1ccc(S(=O)(=O)NCC(c2cccnc2)N2CCN(c3ccc(F)cc3)CC2)cc1C (stereo not given),?,2%,28%[10 µM],-1%,?,0%
CC(=O)Nc1ccc(Br)c(Cl)c1,2%,6%,3%[10 µM],nt,nt,-19%[9.22 µM]
Cc1cc(F)c(Nc2ncnc3cc(OCc4ccccc4)ccc23)cc1O,-12%,0%,-83%,-20%,nt,nt
O=C(Nc1cc(S(=O)(=O)N2CCCCC2)ccc1O)c1ccccc1NS(=O)(=O)c1ccc(F)c(F)c1,-5%,1%,-8%[10 µM],-16%,?,-26%
SMILES,ALDH1A1 inh,RGS12 GoLoco inh,HTT cytoprotect,HPGD block,PNC inhibitor,HTT aggregate
COc1ccc(N=Cc2ccc[nH]2)cc1,?,-3%,-2%[10 µM],-7%,4,-9%
CC(=O)NC1C(OCc2ccccc2)OC2COC(C)(C)OC2C1O (stereo not given),3%,20%,8%[10 µM],nt,nt,-4%[9.22 µM]
CCn1c(C)cc(/C=C2/SC(=S)N(CC(=O)O)C2=O)c1C,12%,6%,nt,nt,nt,-13%
CCNC(=O)[C@H]1O[C@H](n2cnc3c(N)nc(NCCc4ccc(CCC(=O)O)cc4)nc32)[C@@H](O)[C@@H]1O,?,5%,-6%,-12%,nt,nt
N#CC1=C(N)C(C#N)(C#N)C(c2cccnc2)C2CN(C(=O)OCc3ccccc3)CC=C12 (stereo not given),?,-1%,-89%[10 µM],-18%,-7,?
Cc1c(O)c2c3c(cccc3c1O)C(=O)N(c1ccccc1)C2=O,-12%,1%,nt,-7%,?,20µM*
COCCN(C(=O)CNC(=O)c1cccs1)C(C(=O)NC1CCCC1)c1cccs1 (stereo not given),12%,12%,-9%[10 µM],1%,-23,20%
Cc1ccc(CSc2nnc(C)c(=O)[nH]2)cc1,11%,8%,-75%,nt,nt,-5%
CCOC(=O)C(Cc1ccc(OC)c([N+](=O)[O-])c1)NC(=O)CCC(=O)Nc1ccc(OC)cc1 (stereo not given),4.5µM*,11%,5%[10 µM],nt,nt,-11%[9.22 µM]
O=C1OC(c2ccc(Cl)cc2)/C(=C(/O)c2ccccc2)C1=O (stereo not given),7.9µM*,-10%,-7%,-13%,-10,13%
CC1CCCN(S(=O)(=O)c2ccc(NC(=O)Cn3nnc(-c4ccccc4F)n3)cc2)C1 (stereo not given),?,9%,2%[10 µM],-6%,-16,?
CCCn1c(-c2ccc(F)cc2)nc2c(NCCN3CCCC3)nc(C)nc21,?,-11%,-14%,?,nt,nt
Cc1sc2nc(SCC(=O)N3CCCC3)[nH]c(=O)c2c1C,?,5%,-16%,18µM*,-80*,-12%
COc1ccc(Br)cc1C1CC(=O)N2CN(C)CSC2=C1C#N (stereo not given),7.1µM*,-11%,-18%,13µM*,50,21%
CCOC(=O)/C(C#N)=C1/C=C(C)NC(c2ccccc2O)=N1,?,-2%,-16%[10 µM],-13%,7,11µM*
Cc1ccc2c(=O)c3ccccc3n(CCCN)c2c1C,-8%,-8%,-188%,?,nt,nt
C1CCC(C(CC2CCCCN2)C2CCCCC2)CC1 (stereo not given),-2%,10%,-99%,-2%,16,25µM*!
O=C(OCn1ncc(Cl)c(Cl)c1=O)c1ccc(F)cc1,1.1µM*,-7%,-91%,-13%,75,?
O=C(c1ccco1)N1CCC2(CCCN(Cc3ccccc3)C2)CC1,28µM*,14%,14%,-2%,nt,nt
CCSc1nnc(-c2cnn(-c3ccccc3)c2-n2cccc2)n1C,?,6%,-1%,?,?,-1%
O=C(Nc1scc(-c2ccccc2)c1C(=O)O)c1ccco1,-12%,1%,-19%[10 µM],-25%,37,?
CC(C)CNC(=O)c1nc(-c2ccccc2)n(-c2ccccc2)n1,13µM*,-16%,-20%,-2%,?,4%
Cn1c(SCC(=O)c2ccccc2)nnc1C1COc2ccccc2O1 (stereo not given),?,-1%,5%[10 µM],nt,nt,20%[9.22 µM]
